Data published in PubChem BioAssay (NCI).
The panel holds about 83,000 compounds, 20% with a hit somewhere; the sample as a whole holds those more often.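 Compound tested at a single concentration for 48 hours in 96-well plates; a percent growth value below 10 was scored as active.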 Unmarked numbers belong to inactive results. Calls of active or inactive are those of the source.

Tests used:
Experiment in all cases: NCI-60 one-dose screen, 48 h (100 = growth as untreated, 0 = no growth, -100 = all killed)
Conditions in all cases: 10 µM unless noted
DU-145 prostate = tested on: DU-145 prostate
K-562 leukemia = tested on: K-562 leukemia
MALME-3M melanoma = tested on: MALME-3M melanoma
MDA-MB-231 breast = tested on: MDA-MB-231 breast
SF-268 CNS = tested on: SF-268 CNS
SF-295 CNS = tested on: SF-295 CNS
SF-539 CNS = tested on: SF-539 CNS
UACC-257 melanoma = tested on: UACC-257 melanoma
M14 melanoma = tested on: M14 melanoma
HCT-15 colon = tested on: HCT-15 colon
HT29 colon = tested on: HT29 colon
SNB-75 CNS = tested on: SNB-75 CNS
SNB-19 CNS = tested on: SNB-19 CNS
U251 CNS = tested on: U251 CNS
PC-3 prostate = tested on: PC-3 prostate
SK-MEL-5 melanoma = tested on: SK-MEL-5 melanoma
UACC-62 melanoma = tested on: UACC-62 melanoma
LOX IMVI melanoma = tested on: LOX IMVI melanoma
SK-MEL-28 melanoma = tested on: SK-MEL-28 melanoma
RXF 393 renal = tested on: RXF 393 renal

| Structure (SMILES) | growth (DU-145 prostate) | growth (K-562 leukemia) | growth (MALME-3M melanoma) | growth (MDA-MB-231 breast) | growth (SF-268 CNS) [%] | growth (SF-295 CNS) | growth (SF-539 CNS) | growth (UACC-257 melanoma) | growth (M14 melanoma) | growth (HCT-15 colon) | growth (HT29 colon) | growth (SNB-75 CNS) | growth (SNB-19 CNS) [%] | growth (U251 CNS) | growth (PC-3 prostate) [%] | growth (SK-MEL-5 melanoma) | growth (UACC-62 melanoma) | growth (LOX IMVI melanoma) | growth (SK-MEL-28 melanoma) | growth (RXF 393 renal) |
| --- | --- | --- | --- | --- | --- | --- | --- | --- | --- | --- | --- | --- | --- | --- | --- | --- | --- | --- | --- | --- |
| c1ccc(Nc2nc(-c3ccccc3)c[se]2)cc1 | 98.4% | 80.1% | 78.6% | 64.3% | 95.7 | 93% | 93.7% | 98.6% | 87.3% | 86.9% | 102% | 83% | 91.7 | 84.4% | 83.6 | 89.2% | 78.7% | 93.5% | 98.8% |  |
| Nc1nc([Se])c2ncn(C3OC(CO)C(O)C3O)c2n1 (stereo not given) | 39.9% | 21.7% | 69.3% | 22% | 87 | 42.6% | 81% | 83.8% | 40.6% | 85.6% | 55.2% | 96.7% | 98 | 94.6% | 93.4 | 92.2% | 68.5% | 10.1% |  |  |
| CCCc1cc(O)c2c3c(c(=O)oc2c1)CN(C)CC3 | 43% | 12% | -1.24% (active) | 60.4% | 37 |  | 31.7% | 68.5% | 16.4% | 23.2% | 10.8% | -8.41% (active) | 44.4 | 16.7% |  | 42.3% | 37.8% | 30.9% | 56.4% | 10.9% |
| N/C(=N/N=C/c1ccncc1)N[N+](=O)[O-] | 108% | 90% | 96.2% |  | 102 | 99.5% | 94.3% | 102% | 104% | 97.3% | 101% | 96% | 104 | 97.4% | 97.9 | 103% | 97.3% | 95.5% | 110% | 121% |
| O=NNc1ccccn1 | 5.33% (active) | 77.7% |  | 91.2% | 91.1 | 96% | 94.3% | 94.9% | 87.3% | 40.2% | 34.3% | 95.5% | 101 | 80.1% | 82.9 | 99.3% | 85.9% | 71.1% | 100% | 83.8% |
| CCOC(=O)c1c(C)n(Cc2ccccc2)c2cc(CN(C)C)c(O)cc12 | 79.9% | 29.3% | 103% |  | 82.9 | 43.6% | 57.8% | 81.8% | 81.3% | 63.4% | 37% | 50.5% | 72.2 | 67.8% | 57.4 | 82.5% | 58.4% | 28.8% | 80.2% | 66.9% |
| COC(=O)C12CC(NC(=O)c3csc([C@@H](C[C@H](C(C)C)N(C)C(=O)[C@@H](NC(=O)[C@H]4CCCCN4C)C(C)C)OC(C)=O)n3)(C1)C2 | 16.6% | 12% | 54.4% | 11.9% | 22.9 | -11.2% (active) | -29.9% (active) |  | 2.68% (active) | 5.8% (active) | 2.39% (active) | 47% | 29.1 | 20.7% | 23 | -38.8% (active) | 37.2% | 22.2% |  |  |
| Cc1ccc(S(=O)(=O)F)cc1C(=O)O | 104% | 109% | 86.8% | 107% | 101 | 95.1% | 94% | 93.3% | 110% | 102% | 100% | 76.8% | 97.5 |  | 110 | 102% | 109% | 102% | 110% |  |
| COC(=O)[C@@H](C)C[C@H](Cc1ccc(F)cc1)NC(=O)c1csc([C@@H](C[C@H](C(C)C)N(C)C(=O)[C@@H](NC(=O)[C@H]2CCCCN2C)C(C)C)OC(C)=O)n1 | 13.5% | 8.92% (active) | 47% | 4.87% (active) | 27 | 8.69% (active) | -6.38% (active) |  | -5.96% (active) | 15.6% | 3.51% (active) | 63.8% | 36.6 | 6.95% (active) | 28.4 | -32.8% (active) | 42.2% | 23.1% | 58.9% |  |
| CCOC(=O)CCC(NC(=O)C(Cc1ccc(N(CCCl)CCCl)cc1)NC=O)C(=O)OCC (stereo not given) | 36.3% | 35.6% | -80.2% (active) |  |  | 21.5% | -61.7% (active) | -9.97% (active) | -62.9% (active) | 36.3% | 62.3% | 30.3% |  | 48.4% | 71.7 | -70.1% (active) | -37.7% (active) | -78.3% (active) | -29.9% (active) | -75.9% (active) |
| C[C@]12CCc3nc(Nc4ccccc4F)sc3C1=CC[C@@H]1[C@@H]2CC[C@]2(C)C(=O)CC[C@@H]12 | 28.4% | 21.7% | 75.7% | 92.5% | 78.8 | 51% | 41.4% | 90.7% | 75.1% |  | 19.1% | 87.3% | 85.1 | 54.3% | 54.9 | 81.9% | 85.8% | 14.5% | 77% |  |
| CN(C)C(=O)Oc1ccccc1-c1ccccc1 | 111% | 89.5% | 110% | 110% | 102 | 97.4% | 103% |  | 103% | 103% | 101% | 107% | 104 | 101% | 91.9 | 102% | 104% | 97% | 116% |  |
| O=C1C=C(N2C3C4CCC(C4)C32)C(=O)C=C1c1ccccc1 (stereo not given) | 105% | 32.9% | 55.4% | 76.6% | 89.6 |  | 96.5% | 73.1% | 111% | 82.7% | 108% | 65.4% | 91.4 |  | 81.7 | 95.9% | 80.6% | 89.9% | 91.7% |  |
| CC(=O)/C=C/c1ccc2c(c1)OCO2 | 104% | 106% | 92% | 95.1% | 106 | 94.1% | 102% | 91.7% | 100% | 99.7% | 106% | 79.2% | 84.6 |  | 95.8 | 100% | 90.2% | 109% | 107% |  |
| CC1(C)[C@H](O)[C@H](F)C[C@@]2(C)Oc3ccc(C(=O)Nc4ccc5c(c4)NC(=O)C54CCN(CCCCC#N)CC4)cc3C[C@H]12 | 48.5% | 2.93% (active) | 13.5% | 28.8% | 43.6 | -59.6% (active) | 8.86% (active) |  | -6.54% (active) | 45.7% | 16% | 46.8% | 32.2 | 10.6% | 24.4 | -60.7% (active) | -24.4% (active) | 7.04% (active) | 4.12% (active) |  |
| COc1cccc(C=NC(Cc2cnc[nH]2)C(=O)O)c1O (stereo not given) | 121% | 135% |  | 102% | 112 | 70.3% | 93.1% | 46.7% | 89.7% | 108% | 100% | 86.3% | 96.1 | 102% | 51.5 | 94.2% | 95.6% | 100% | 103% | 3.56% (active) |
